Inconclusive results are not listed. Activity calls are given as the source filed them. Unless noted, calls follow the shape of the dose curve; as a rule, active = well fitted curve in the direction sought with a large enough effect; inconclusive = small, poorly fitted or top-dose-only effect, or another doubt; inactive = no such curve, though single readings can be large; an effect the other way counts as inactive or inconclusive.

The nature of test [1]: AP1 Signaling Pathway (AID 357; active = well fitted curve in either direction with a large enough effect, not every such curve was filed as active;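 also: ME-180 reporter cells stimulated with EGF at its EC50 level; % is scaled to controls: 0 for no effect and ±100 for the full control effect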). In a few lines: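 Read-out was the 460nm/530nm emission ratio (excitation 405nm) after CCF4 loading for 2.5 hours at room temperature. Cells carried an AP-1-driven beta-lactamase reporter, were stimulated with EC50 EGF plus compound for 5 hours, and AC50 values came from titrations.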
Test [2] deals with Cytochrome P450 1A2 (Homo sapiens) (UniProt P05177). The test can be described thus: p450-cyp1a2 (AID 410; calls by dose curve;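 also: -100% = full effect of reference inhibitor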). The method, boiled down:
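O-Demethylation of luciferin 6' methyl ether by human CYP1A2 is monitored as luciferase luminescence. Substrate sits at Km (100uM); enzyme is 20nM. Values are scaled to 57 uM furafylline as maximal inhibition.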

Test [3] in a line: NFAT Signaling Pathway (AID 444; active = well fitted curve in either direction with a large enough effect, not every such curve was filed as active;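 also: carbachol stimulus at about its EC50 of 1 µM final; % is scaled to controls: 0 for no effect and ±100 for the full control effect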). Particulars: Jurkat NFAT-bla M1, carbachol, beta-lactamase ratio, 5 h. In a few lines: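 Jurkat cells with NFAT-driven β-lactamase reporter and co-expressed M1 receptor, stimulated with carbachol (final 1 uM, ~EC50), compound titration, 5 h at 37 °C. CCF4 loaded 1 h at RT; 460/530 nm ratio gave %activity and AC50.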
Test [4] can be described thus: Stat Signaling Pathway (AID 446; active = well fitted curve in either direction with a large enough effect, not every such curve was filed as active;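 also: ME-180 cervical cancer cells given 40 pM IL-6 alongside compound; SIE-controlled beta-lactamase reporter measured as 460/530 nm FRET emission ratio; % is scaled to controls: 0 for no effect and ±100 for the full control effect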). In a few lines: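 Overnight-plated ME-180 cells bearing a STAT Inducible Element beta-lactamase reporter; 5 h co-exposure to compound and 40 pM IL-6; values normalized to 300 pM IL-6 and 125 nM JAK inhibitor controls.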
The target in test [5] is Glucocorticoid receptor (Homo sapiens) (UniProt P04150). Description: GR-GFP Redistribution (AID 450;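 active = compounds whose dose series gives a full or clear partial fitted curve of increased nuclear translocation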; also: potency is read from the fitted curve at half-maximal effect). The settings on record: U2OS GR-GFP nuclear translocation, laser cytometry, 2 h.
The target is the same in test [6]. Description: GR-EFC Redistribution (AID 451; calls by dose curve; also: potency is read from the fitted curve at half-maximal effect). Particulars: CHO-K1 GR-EFC translocation, beta-gal luminescence, 2 h. In a few lines:
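CHO-K1 cells expressing nuclear EA and GR-ED fragments of b-gal; compounds titrated up to 46 uM final, 2 h at 37 C. GR nuclear translocation read as complemented b-gal luminescence after 1 h RT detection.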

Test [7] addresses Mitogen-activated protein kinase 10 (Mus musculus) (UniProt Q61831). The test can be described thus: JNK3 AlphaScreen Assay (AID 530; active = well fitted curve in either direction with a large enough effect, not every such curve was filed as active;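 also: kinase came from lysate of stimulated human HepG2 cells; signal reports phosphorylation of biotinylated GST-cJun 1-79 at Ser73 with 10 µM ATP; % is scaled to controls: 0 for no effect and ±100 for the full control effect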). In a few lines:
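Activity was read by AlphaScreen after JNK3-containing HepG2 lysate (cytokine pre-activated) phosphorylated biotinylated GST-cJun with 10 uM ATP at room temperature. Phospho-Ser73 cJun antibody with Protein-A acceptor beads provided detection.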

Test [8] concerns the target 3',5'-cyclic-AMP phosphodiesterase 4B (Homo sapiens) (UniProt Q07343). Description: qHTS Assay for Inhibitors of PDE-IV (AID 607; active = well fitted activation curve with a large enough effect in the main read-out, with a control signal flat, not every such curve was filed as active; also: % of control where 0% means no effect). In a few lines: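 Live HEK293 cells with a modified cyclic nucleotide-gated (CNG) channel report intracellular cAMP via membrane-potential dye fluorescence (ex 535/em 590 nm). Endogenous PDE-IV was targeted. Compounds were tested at up to 22.9 uM final; RO 20-1724 100 uM served as control.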

Test [9] has as its target Cytochrome P450 3A4 (Homo sapiens) (UniProt P08684). Description: qHTS Assay for Activators of Cytochrome P450 3A4 (AID 885). Also: nearly all actives have a fitted effect of over 65% in size. The method, boiled down: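 Using 20nM recombinant human CYP3A4 in potassium phosphate (200mM), substrate Luciferin-PPXE at 25uM, luminescent luciferin detection followed a 60-min RT NADPH reaction; data scaled to 57 uM ketoconazole.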
Test [10] is described as follows: qHTS Assay for Lipid Storage Modulators (AID 1519; calls by dose curve). The settings on record: Drosophila S3 cells, BODIPY lipid droplet/cell ratio, laser cytometry, cells loaded with oleic acid. In a few lines:
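Cells seeded at 5,000 per well were treated with compounds over a concentration series and loaded with oleic acid (400 uM, as added). Lipid droplet fluorescence (488 nm excitation, 500-530 nm channel) was read by laser-scanning cytometry and normalized to 20 uM Triacsin C.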

In test [11] the target is ATP-dependent 6-phosphofructokinase (Trypanosoma brucei brucei) (UniProt O15648). The test can be described thus: qHTS Assay to Find Inhibitors of T. brucei phosphofructokinase: hit validation (AID 492961). Also: % is scaled to controls: 0 for no effect and ±100 for the full control effect. The method, boiled down: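 Luminescence from ADP-Glo reports ADP generated as T. brucei PFK (1.25 nM) phosphorylates 0.5 mM fructose-6-phosphate using 0.1 mM ATP. Reactions ran 45 min at room temperature, pH 8.0.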

The target in test [12] is Luciferin 4-monooxygenase (Photinus pyralis) (UniProt P08659). Description: Biochemical firefly luciferase enzyme assay for NPC (AID 624030).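 Also: purified P. pyralis luciferase at 10 nM with luciferin and ATP substrate; 0% = DMSO and -100% = full luciferase inhibition by PTC124 control; nearly all actives have a fitted effect of over 70% in size.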 The method, boiled down:
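Purified P. pyralis luciferase at 10 nM in 50 mM Tris Acetate (final), luminescence read within 5 minutes of enzyme addition to compounds. Activity normalised to PTC124 versus DMSO; concentration-response curves classed by r2, magnitude and activity.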

Test [13] can be described thus: S16 Schwann cell PMP22 intronic element firefly luciferase assay (AID 624032).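 Also: plate controls were DMSO for no effect and PTC124 positive control mean for full effect; nearly all actives have a fitted effect of over 30% in size.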 The method, boiled down: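 Rat S16 Schwann cells stably carrying firefly luciferase driven by a PMP22 intronic element, in 10% FBS, treated 24 h at 37 C. ONE-Glo luminescence normalized to PTC124 control and DMSO (0%); curves classed by r2, magnitude and activity.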
Test [14] is described as follows: qHTS profiling for inhibitors of Plasmodium falciparum proliferation (AID 504749).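 Also: 0% = DMSO vehicle and full inhibition = artemisinin control; nearly all actives have a fitted effect of over 60% in size.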 Particulars: P. falciparum in erythrocytes, SYBR Green DNA, 72 h, at 12.8 µM (top of the series). In a few lines:
(§1)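 Each compound contacts P. falciparum-infected red blood cells for 72 h at 37 C; lysis buffer (Tris, EDTA, saponin, Triton X, SYBR Green I) is added and fluorescence measured next morning; values normalized to controls.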

In test [15] the test system is C2A. Described as above. Particulars: P. falciparum in erythrocytes, SYBR Green DNA, 72 h; series mostly up to 28.7 µM. In a few lines:
as §1

Test [16] has as its system CP192. Described as above. Particulars: P. falciparum in erythrocytes, SYBR Green DNA, 72 h; series mostly up to 28.7 µM. The method, boiled down: as §1
Test [17] has as its system CP262. The test is described as above. Particulars: P. falciparum in erythrocytes, SYBR Green DNA, 72 h; series mostly up to 28.7 µM. The method, boiled down:
as §1

For test [18], the system named is CP286. The test is described as above. Particulars: P. falciparum in erythrocytes, SYBR Green DNA, 72 h; series mostly up to 28.7 µM. The method, boiled down:
as §1

In test [19] the test system is FAB9. The description is as above. The settings on record: P. falciparum in erythrocytes, SYBR Green DNA, 72 h; series mostly up to 28.7 µM. The method, boiled down: as §1
Test [20] deals with Ubiquitin carboxyl-terminal hydrolase 1 (Homo sapiens) (UniProt O94782). Description: Inhibitors of USP1/UAF1: Pilot qHTS (AID 504865).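 Also: rhodamine fluorescence freed from ubiquitin-rhodamine substrate followed over time; top concentration of the series differs between compounds; % is scaled to controls: 0 for no effect and ±100 for the full control effect; nearly all actives have a fitted effect of over 35% in size.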 The method, boiled down:
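In 50mM HEPES pH 7.8 containing 0.5mM EDTA, 1mM TCEP, 0.1 mg/ml BSA and 0.01% Tween-20, 1nM USP1/UAF1 is exposed to compound for 15 min, then Ub-Rho (150nM final) is added and fluorescence is read over time.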

[21] abbreviates: measured here: cell count channel max response.
Where [22] appears, read: measured here: lipid channel max response.

Cytochrome P450 1A2 (Homo sapiens), sequence (P05177 whole entry, looked up): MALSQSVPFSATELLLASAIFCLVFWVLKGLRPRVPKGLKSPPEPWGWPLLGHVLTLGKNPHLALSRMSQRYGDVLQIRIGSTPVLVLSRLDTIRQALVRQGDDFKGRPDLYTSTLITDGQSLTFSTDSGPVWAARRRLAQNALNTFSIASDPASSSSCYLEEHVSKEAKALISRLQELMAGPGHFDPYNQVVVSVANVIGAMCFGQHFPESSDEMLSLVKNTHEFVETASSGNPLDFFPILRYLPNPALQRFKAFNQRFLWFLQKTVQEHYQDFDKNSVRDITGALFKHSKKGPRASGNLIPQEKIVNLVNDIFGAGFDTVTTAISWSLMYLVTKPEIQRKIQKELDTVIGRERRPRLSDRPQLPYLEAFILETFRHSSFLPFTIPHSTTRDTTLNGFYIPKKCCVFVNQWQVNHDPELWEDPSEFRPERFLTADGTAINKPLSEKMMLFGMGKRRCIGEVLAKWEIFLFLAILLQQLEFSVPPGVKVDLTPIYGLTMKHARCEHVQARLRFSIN
Glucocorticoid receptor (Homo sapiens), sequence (P04150 whole entry, looked up): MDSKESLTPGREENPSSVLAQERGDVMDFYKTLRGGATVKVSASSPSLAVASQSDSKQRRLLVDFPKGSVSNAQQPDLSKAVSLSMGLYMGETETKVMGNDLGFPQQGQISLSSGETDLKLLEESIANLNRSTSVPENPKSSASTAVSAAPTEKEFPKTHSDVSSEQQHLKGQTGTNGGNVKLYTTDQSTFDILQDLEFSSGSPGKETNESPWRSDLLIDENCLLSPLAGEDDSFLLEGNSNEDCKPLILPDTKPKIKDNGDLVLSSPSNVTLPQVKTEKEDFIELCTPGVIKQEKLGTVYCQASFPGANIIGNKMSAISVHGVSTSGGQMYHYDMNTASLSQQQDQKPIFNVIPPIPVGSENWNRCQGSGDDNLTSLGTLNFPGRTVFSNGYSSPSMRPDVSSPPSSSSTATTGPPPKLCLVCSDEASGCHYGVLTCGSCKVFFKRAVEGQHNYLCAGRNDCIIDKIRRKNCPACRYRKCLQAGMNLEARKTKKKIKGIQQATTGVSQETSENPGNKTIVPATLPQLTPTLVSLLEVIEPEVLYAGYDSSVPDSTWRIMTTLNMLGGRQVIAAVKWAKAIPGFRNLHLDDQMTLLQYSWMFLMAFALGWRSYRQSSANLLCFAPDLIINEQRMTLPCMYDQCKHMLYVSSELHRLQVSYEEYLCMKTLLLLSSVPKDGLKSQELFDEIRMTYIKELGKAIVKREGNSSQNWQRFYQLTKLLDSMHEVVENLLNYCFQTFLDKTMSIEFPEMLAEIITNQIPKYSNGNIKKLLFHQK
3',5'-cyclic-AMP phosphodiesterase 4B (Homo sapiens), sequence (Q07343 whole entry, looked up): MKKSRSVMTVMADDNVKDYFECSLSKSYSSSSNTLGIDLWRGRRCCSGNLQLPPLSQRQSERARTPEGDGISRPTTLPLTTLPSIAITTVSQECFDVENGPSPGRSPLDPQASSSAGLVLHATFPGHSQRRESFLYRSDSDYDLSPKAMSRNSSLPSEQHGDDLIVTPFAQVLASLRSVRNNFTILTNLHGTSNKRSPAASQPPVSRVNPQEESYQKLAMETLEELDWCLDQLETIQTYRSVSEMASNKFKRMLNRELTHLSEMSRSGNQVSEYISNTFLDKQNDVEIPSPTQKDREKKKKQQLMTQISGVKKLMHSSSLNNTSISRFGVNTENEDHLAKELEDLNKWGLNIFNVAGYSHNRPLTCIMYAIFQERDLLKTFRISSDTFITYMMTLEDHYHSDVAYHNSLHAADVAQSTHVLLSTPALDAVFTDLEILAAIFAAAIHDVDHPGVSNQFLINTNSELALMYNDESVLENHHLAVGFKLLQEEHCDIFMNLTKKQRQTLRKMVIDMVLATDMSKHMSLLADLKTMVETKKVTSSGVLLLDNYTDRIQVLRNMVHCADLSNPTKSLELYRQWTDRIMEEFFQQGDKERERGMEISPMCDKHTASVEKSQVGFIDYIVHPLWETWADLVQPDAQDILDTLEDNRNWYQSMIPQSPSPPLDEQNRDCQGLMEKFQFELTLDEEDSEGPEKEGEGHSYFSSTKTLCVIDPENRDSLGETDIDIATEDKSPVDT
Ubiquitin carboxyl-terminal hydrolase 1 (Homo sapiens), sequence (O94782 whole entry, looked up): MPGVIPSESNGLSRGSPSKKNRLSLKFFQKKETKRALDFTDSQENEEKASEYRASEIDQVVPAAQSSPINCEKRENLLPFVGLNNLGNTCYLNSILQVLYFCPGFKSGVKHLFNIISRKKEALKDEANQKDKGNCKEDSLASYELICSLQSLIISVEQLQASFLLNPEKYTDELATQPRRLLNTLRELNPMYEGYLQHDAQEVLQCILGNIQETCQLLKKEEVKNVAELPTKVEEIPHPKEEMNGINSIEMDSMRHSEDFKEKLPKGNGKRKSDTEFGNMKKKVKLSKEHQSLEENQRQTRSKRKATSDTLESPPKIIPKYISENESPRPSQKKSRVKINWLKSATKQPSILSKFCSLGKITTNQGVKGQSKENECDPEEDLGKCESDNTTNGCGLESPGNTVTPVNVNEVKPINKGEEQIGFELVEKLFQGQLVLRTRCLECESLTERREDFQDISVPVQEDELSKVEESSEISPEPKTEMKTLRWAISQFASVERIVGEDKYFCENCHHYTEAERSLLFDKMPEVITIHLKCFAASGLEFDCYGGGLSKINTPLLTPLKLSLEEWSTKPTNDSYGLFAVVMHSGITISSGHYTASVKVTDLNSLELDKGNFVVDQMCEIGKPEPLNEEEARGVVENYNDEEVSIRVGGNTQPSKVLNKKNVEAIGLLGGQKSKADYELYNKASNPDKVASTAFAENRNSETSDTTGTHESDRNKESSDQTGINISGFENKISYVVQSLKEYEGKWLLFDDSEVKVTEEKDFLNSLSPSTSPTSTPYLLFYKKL
Luciferin 4-monooxygenase (Photinus pyralis), sequence (P08659 whole entry, looked up): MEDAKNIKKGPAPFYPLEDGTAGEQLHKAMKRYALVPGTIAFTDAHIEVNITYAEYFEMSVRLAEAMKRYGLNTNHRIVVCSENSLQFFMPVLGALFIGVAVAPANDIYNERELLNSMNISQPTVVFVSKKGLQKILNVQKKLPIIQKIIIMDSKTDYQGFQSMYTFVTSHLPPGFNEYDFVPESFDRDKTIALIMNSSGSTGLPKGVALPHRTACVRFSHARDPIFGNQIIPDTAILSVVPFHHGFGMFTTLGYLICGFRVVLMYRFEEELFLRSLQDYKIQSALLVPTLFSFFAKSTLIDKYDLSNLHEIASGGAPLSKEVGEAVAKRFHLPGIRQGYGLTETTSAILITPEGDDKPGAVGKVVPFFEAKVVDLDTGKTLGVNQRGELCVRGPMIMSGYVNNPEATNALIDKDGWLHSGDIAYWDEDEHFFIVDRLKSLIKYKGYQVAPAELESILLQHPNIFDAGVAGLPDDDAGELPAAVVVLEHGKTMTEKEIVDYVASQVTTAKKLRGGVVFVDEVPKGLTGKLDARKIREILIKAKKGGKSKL
ATP-dependent 6-phosphofructokinase (Trypanosoma brucei brucei), sequence (O15648 whole entry, looked up): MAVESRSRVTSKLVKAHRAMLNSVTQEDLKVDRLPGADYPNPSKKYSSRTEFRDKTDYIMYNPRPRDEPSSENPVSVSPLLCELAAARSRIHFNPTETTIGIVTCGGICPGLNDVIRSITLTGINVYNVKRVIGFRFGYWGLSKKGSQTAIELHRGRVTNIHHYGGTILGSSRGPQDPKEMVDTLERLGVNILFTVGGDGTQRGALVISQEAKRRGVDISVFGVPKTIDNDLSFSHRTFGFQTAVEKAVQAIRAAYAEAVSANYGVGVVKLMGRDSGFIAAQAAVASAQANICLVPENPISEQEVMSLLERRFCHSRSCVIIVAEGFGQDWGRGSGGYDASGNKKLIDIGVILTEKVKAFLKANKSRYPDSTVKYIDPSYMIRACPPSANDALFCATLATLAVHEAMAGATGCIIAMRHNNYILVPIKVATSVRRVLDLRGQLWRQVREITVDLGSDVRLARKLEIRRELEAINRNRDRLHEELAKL
Cytochrome P450 3A4 (Homo sapiens), sequence (P08684 whole entry, looked up): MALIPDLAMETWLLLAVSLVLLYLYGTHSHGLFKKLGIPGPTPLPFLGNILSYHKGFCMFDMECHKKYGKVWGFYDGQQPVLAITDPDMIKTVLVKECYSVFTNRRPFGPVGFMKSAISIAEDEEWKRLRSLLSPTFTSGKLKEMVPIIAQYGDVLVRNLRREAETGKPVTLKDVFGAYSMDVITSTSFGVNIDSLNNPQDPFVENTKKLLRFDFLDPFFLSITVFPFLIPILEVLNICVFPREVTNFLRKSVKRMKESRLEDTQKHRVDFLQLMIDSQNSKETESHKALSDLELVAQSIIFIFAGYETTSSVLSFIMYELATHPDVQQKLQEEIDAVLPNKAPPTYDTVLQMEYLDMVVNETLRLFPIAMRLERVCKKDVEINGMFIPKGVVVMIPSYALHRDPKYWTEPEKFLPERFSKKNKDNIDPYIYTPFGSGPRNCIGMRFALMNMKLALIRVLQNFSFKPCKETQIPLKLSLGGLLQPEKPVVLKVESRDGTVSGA

For `CC(C)c1c(CN(C)[C@@H](C)Cc2ccccc2)n(C)n(-c2ccccc2)c1=O`, the call in [1], in test [4] and in [7] was inactive. The Potency entry in [2], in test [8], in test [9], in test [11], in test [12] and in [13] was “inactive” throughout. The Potency result in test [15], in test [16], in [17], in test [18] and in test [19] was “inactive” in each case. In addition, the activity change, negative = inhibition is -17.7% (inactive) in [3] (at 17.2 µM (top of the series)) and -3.14% (inactive) in test [10] (at 25.7 µM (top of the series)). The Potency in [5] and in test [6] was > 20.6 µM (inactive) throughout. Also, the max response in test [10] (setting [21]) is -13.6%; in test [10] (setting [22]), -14.7%. The activity, negative = inhibition in test [14] (parasite line A) was 6.98% (inactive).

For the molecule `O=C(Nc1cccc(F)c1)N1CCC2(CC1)CCN(C(=O)Oc1ccccc1)CC2`, the molecule was called inactive in test [1], in [4] and in test [7]. Besides, the Potency entry in test [2] and in test [8] was “inactive” in each case. For the same molecule, the activity change, negative = inhibition is 12% (inactive) in [3] (at 7.69 µM (top of the series)) and -7.04% (inactive) in test [10] (at 57.5 µM (top of the series)). Besides, the Potency in test [6] is > 46 µM (inactive). Also, the max response is -23.3% in test [10] (setting [21]) and -28% in test [10] (setting [22]).

With `CCNc1nc(Cl)nc(NC(C)C)n1`, the call in test [7] was inactive. Moreover, the activity change, negative = inhibition in test [10] (at 57.5 µM (top of the series)) was 7.77% (inactive). For the same molecule, the max response in [10] (setting [21]) turned out to be 2.72%; in test [10] (setting [22]), 11.1%. Also, the Potency result in [20] was “inactive”.

With `CCN1C[C@]2(COC)CC[C@H](O)[C@@]34[C@@H]5C[C@H]6[C@@H](OC)[C@H]5[C@](O)(C[C@@H]6OC)[C@@](O)([C@@H](OC)[C@H]23)[C@@H]14`, the molecule was called inactive in test [1], in [4] and in test [7]. Moreover, the Potency entry in [2], in test [8] and in test [20] was “inactive” in each case. Also, the activity change, negative = inhibition was 2.57% (inactive) in [3] (at 17.2 µM (top of the series)) and 0.923% (inactive) in test [10] (at 25.7 µM (top of the series)). In addition, the Potency in test [5] and in test [6] was > 20.6 µM (inactive) in each case. Besides, the max response in [10] (setting [21]) was -10.9%; in test [10] (setting [22]), -9.81%.

For `C[C@H](N)[C@@H](O)c1ccccc1`, the result in test [1], in test [4] and in [7] was inactive. Further, the Potency result in test [2], in test [8], in test [11], in test [20], in test [12] and in test [13] was “inactive” each time. In addition, the Potency entry in test [15], in [16], in test [17], in test [18] and in test [19] was “inactive” each time. Besides, the activity change, negative = inhibition in [3] (at 17.2 µM (top of the series)) was 10.1% (inactive); in test [10] (at 25.7 µM (top of the series)) it was 1.99% (inactive). Besides, the Potency in test [5] and in [6] was > 20.6 µM (inactive) throughout. In addition, the max response was 17% in [10] (setting [21]) and 20.5% in [10] (setting [22]). The activity, negative = inhibition in [14] (parasite line A) was -2.43% (inactive); in test [14] (parasite line B), 9.04% (inactive).

Turning to `CCC[C@@](C)(COC(N)=O)COC(=O)NC(C)C`, the result in test [1], in test [4] and in test [7] was inactive. Moreover, the Potency result in [2], in test [8] and in [20] was “inactive” each time. Also, the activity change, negative = inhibition in [3] (at 17.2 µM (top of the series)) is -5.77% (inactive); in test [3] (at 38 µM (top of the series)) it was -2.28% (inactive); in test [10] (at 25.7 µM (top of the series)), -3.74% (inactive). Also, the values for the max response in test [10] (setting [21]) and in test [10] (setting [22]) were 10.2% and 7.74%, respectively.
